The source of these data is the supplement of paper PMC11150407.

Structures can show the parent of a compound that is named as a salt. In all, about 2,100 compounds went through this assay and about 180 (8.6%) showed an effect of 50% or more. The sample holds strong results, similar compounds and a random draw of the others, so the mix is not that of the screen.

The test deals with MOLM1 and UCSD/AML1 (averaged). Nature of the test: cell viability relative to DMSO control (POC); higher = less growth inhibition. The conditions noted are these: 1 µM; 72 h. The procedure: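 Primary viability screen in the 3q26 EVI1-high AML cell lines MOLM1 and UCSD/AML1 (1.5e3 cells/well, 384-well), compounds at 1 uM for 72 h. ATP CellTiter-Glo read-out given as percent of viable cells over DMSO control (POC), averaged over duplicates. DMSO was the negative control and 5 uM etoposide the positive control. This mapping covers the MicroSource Spectrum and Selleck anticancer libraries (drug names).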
Take `C=C(C)[C@H]1COc2cc3oc(=O)ccc3cc2O1`: the cell viability (usually a read-out of living cells in per cent, often relative to untreated cells) came to 93.3%.

With `CC(C)C[C@@H](C(=O)N[C@H](C(=O)OC1CCCC1)c1ccccc1)[C@H](O)C(=O)NO` [Tosedostat (CHR2797)], the cell viability was found to be 77.5%.

In the case of `O=C([O-])c1ccccc1O.[Na+]`, the cell viability was 102%.

In the case of `COc1c(C)cnc(Cn2cnc3c(Cl)nc(N)nc32)c1C`, the cell viability came to 4.8%.

For the compound `COc1ccc2[nH]c([S+]([O-])Cc3ncc(C)c(OC)c3C)nc2c1` (stereo not drawn), the cell viability was determined as 92.4%.

As for `COc1cc(-c2coc3cc(O)c(OC)c(O)c3c2=O)cc(O)c1OC`, the cell viability amounted to 90.5%.

For `O=C(O)c1cc(=O)c2cccc(O)c2[nH]1`, the cell viability worked out at 102%.

`C[C@H]1O[C@@H](O[C@H]2[C@@H](O)C[C@H](O[C@H]3[C@@H](O)C[C@H](O[C@H]4CC[C@@]5(C)[C@H](CC[C@@H]6[C@@H]5C[C@@H](O)[C@]5(C)[C@@H](C7=CC(=O)OC7)CC[C@]65O)C4)O[C@@H]3C)O[C@@H]2C)C[C@H](O)[C@@H]1O`: the cell viability came to 3.03%.

For the compound `C[C@H]1O[C@@H](O[C@H]2[C@@H](O)C[C@H](O[C@H]3[C@@H](O)C[C@H](O[C@H]4CC[C@@]5(C)[C@H](CC[C@@H]6[C@@H]5CC[C@]5(C)[C@@H](C7=CC(=O)OC7)CC[C@]65O)C4)O[C@@H]3C)O[C@@H]2C)C[C@H](O)[C@@H]1O`, the cell viability turned out to be 2.44%.

For the compound `CO[C@H]1O[C@H](CO)C(O[C@@H]2OC(C(=O)O)[C@@H](O[C@H]3O[C@H](COS(=O)(=O)O)C(O[C@@H]4OC(C(=O)O)[C@@H](O[C@H]5O[C@H](CO)C(O[C@@H]6OC(C(=O)O)[C@@H](O[C@H]7O[C@H](COS(=O)(=O)O)C(O[C@@H]8OC(C(=O)O)=C[C@H](O)C8OS(=O)(=O)O)[C@H](O)[C@H]7NC(C)=O)[C@H](O)[C@H]6O)[C@H](O)[C@H]5NC(C)=O)[C@H](O)[C@H]4O)[C@H](O)[C@H]3NC(C)=O)[C@H](O)[C@H]2O)[C@H](O)[C@H]1NC(C)=O` (stereo partly drawn), the cell viability amounted to 86.8%.

On to `COc1cc(O)c(C(C)=O)c(OC)c1`, for which the cell viability amounted to 101%.

Take `O=C(/C=C/C(=O)Oc1ccccc1C(=O)O)Oc1ccccc1C(=O)O`: the cell viability stood at 110%.

Regarding `C[C@H]1C(=O)CC[C@@H]2[C@]1(C)CC[C@H]1[C@@]2(C)CC[C@@]2(C)[C@@H]3CC(C)(C)CC[C@]3(C)CC[C@]12C`, the cell viability was 113%.

As to `COc1cc2oc3cc(OC)c(OC)c(CC=C(C)C)c3c(=O)c2c(O)c1CC=C(C)C`, the cell viability is 99.9%.

As for `CCCCCC1C(=O)CCC1CC(=O)O` (stereo not drawn), the cell viability stood at 86.2%.

On to `O=C(O[C@@H]1Cc2c(O)cc(O)cc2O[C@@H]1c1cc(O)c(=O)c2c(O)c(O)cc([C@H]3Oc4cc(O)cc(O)c4C[C@H]3OC(=O)c3cc(O)c(O)c(O)c3)c2c1)c1cc(O)c(O)c(O)c1`, for which the cell viability worked out at 108%.

For the compound `Cc1cc(O)c2c(c1)C(=O)c1cccc(O)c1C2=O` [Chrysophanic acid (Chrysophanol)], the cell viability was 93.8%.

For `Cc1cc(O)c2c(c1)C(=O)c1cccc(O)c1C2=O`, the cell viability is 115%.

In the case of `O=C(O)c1cc(O)c(=O)c2c(O)c(O)ccc2c1`, the cell viability was 108%.

With `CCC(C)C(NC)C(=O)O` (stereo not drawn), the cell viability was 118%.

As to `COC(=O)c1ccc2c(C(=Nc3ccc(N(C)C(=O)CN4CCN(C)CC4)cc3)c3ccccc3)c(O)[nH]c2c1` [BIBF1120 (Vargatef)], the cell viability came out at 11.9%.

With `CC(=O)c1ccc[nH]1`, the cell viability came to 92.8%.

For `C=CC(C)(O)CCC1C(=C)CC(OC(C)=O)C2C(C)(C)CCCC12C` (stereo not drawn), the cell viability came out at 98.6%.

Turning to `O=C1CC[C@]23/C=C/C(=O)NCCCCNCCCNC(=O)/C=C/c4ccc(c2c4)O[C@@H]3C1`, the cell viability was 97.1%.

Consider `COC1=CC(c2cc3ccccc3[nH]2)=N/C1=C\c1[nH]c(C)cc1C` [Obatoclax mesylate (GX15-070)], for which the cell viability amounted to 18.7%.

Turning to `CC1(C)O[C@H]2[C@H](O)C[C@](O)(C(N)=O)C[C@H]2O1`, the cell viability came out at 94.1%.

Turning to `CC1(C)[C@@H](O)CC[C@]2(C)[C@H]3C(=O)C=C4[C@H]5C[C@@](C)(C(=O)O)CC[C@]5(C)CC[C@@]4(C)[C@]3(C)CC[C@@H]12` [18alpha-GLYCYRRHETINIC ACID], the cell viability is 95.3%.

For the compound `COc1c(O)cccc1O`, the cell viability was 97.7%.

Take `COc1cc(Nc2c(C#N)cnc3cc(OCCCN4CCN(C)CC4)c(OC)cc23)c(Cl)cc1Cl` [Bosutinib (SKI-606)]: the cell viability was determined as 21.3%.

For the compound `COc1cc2c(Oc3ccc4[nH]c(C)cc4c3F)ncnc2cc1OCCCN1CCCC1` [Cediranib (AZD2171)], the cell viability is 66.3%.

Regarding `COc1cc2ncnc(Nc3ccc(F)c(Cl)c3)c2cc1OCCCN1CCOCC1` [Gefitinib (Iressa)], the cell viability amounted to 84.9%.

`CC(C)/C(O)=C1/C(=O)O[C@@H](c2ccoc2)[C@]2(C)C(O)[C@@H](O)[C@@]34OC5(C)OC67CC(C)(C(O)[C@]6(O)[C@@H](O)[C@]3(O5)C12)[C@H](CC(=O)O)[C@]74C` (stereo partly drawn): the cell viability amounted to 93.3%.

In the case of `CC(=O)O[C@H]1C[C@@H](OC(C)=O)C(C)(C)C2C[C@@H](O)[C@]3(C)C(CC[C@@]4(C)[C@H](c5ccoc5)OC(=O)[C@H]5O[C@]543)[C@]21C` (stereo partly drawn), the cell viability came to 103%.

Regarding `COc1cc(O)c2c(=O)cc(C)oc2c1CC=C(C)C`, the cell viability was found to be 87.8%.

Turning to `O=C(CCc1ccc(O)cc1)c1c(O)cc(O)cc1O[C@@H]1OC(CO)[C@@H](O)[C@@H](O)C1O` (stereo partly drawn), the cell viability is 104%.

Consider `COC(=O)c1c(C)cc(OC)cc1O`, for which the cell viability was determined as 94.6%.

In the case of `Cn1c(=O)[nH]c(=O)c2[nH]cnc21`, the cell viability is 110%.

As for `O=c1c(O)c(-c2ccc(O)c(O)c2)oc2c(O[C@@H]3O[C@H](CO)[C@@H](O)[C@H](O)[C@H]3O)c(O)cc(O)c12`, the cell viability worked out at 91.3%.

On to `O=C(O)c1ccc2c(c1)nc(Nc1cccc(Cl)c1)c1ccncc12` [cx-4945 (Silmitasertib)], for which the cell viability stood at 80.5%.

For `CC(=O)C1=C(O)C=C2Oc3c(C(C)=O)c(O)c(C)c(O)c3C2(C)C1=O` (stereo in doubt), the cell viability came out at 113%.

For `C[C@@H](Oc1cc(-n2cnc3ccc(CN4CCN(C)CC4)cc32)sc1C(N)=O)c1ccccc1C(F)(F)F`, the cell viability stood at 19.5%.

Regarding `CC(=O)N[C@@H](Cc1ccccc1)C(=O)O`, the cell viability worked out at 100%.

Consider `CC(C)=CCc1c(O)cc2oc(C)cc(=O)c2c1O`, for which the cell viability was 94.1%.

Turning to `C[C@H](CCC(=O)O)[C@H]1CC[C@H]2[C@@H]3[C@H](O)C[C@@H]4C[C@H](O)CC[C@]4(C)[C@H]3C[C@H](O)[C@]12C`, the cell viability stood at 100%.

On to `CC1(C)C(=O)C=CC2(C)C1C=CC1(C)C2CCC2(C)C(c3ccoc3)OC(=O)C3OC312` (stereo not drawn), for which the cell viability is 86.9%.

Consider `COC(=O)Nc1nc2cc(C(=O)c3ccccc3)ccc2[nH]1`, for which the cell viability was 16.8%.

Consider `COC(=O)C(C)c1ccc(C(=O)c2cccs2)cc1` (stereo not drawn), for which the cell viability is 103%.

For `CCOC(=O)Nc1nc2ccccc2[nH]1`, the cell viability is 103%.

Take `COC(=O)Nc1nc2cc(C(=O)c3cccs3)ccc2[nH]1` [Nocodazole]: the cell viability came to 13.3%.

For `COC(=O)Nc1nc2cc([S+]([O-])c3ccccc3)ccc2[nH]1` (stereo not drawn), the cell viability came out at 50.5%.

On to `CC(=O)Oc1ccc2c(c1OC(C)=O)OCC1(O)Cc3c(cc(OC(C)=O)c(OC(C)=O)c3OC(C)=O)C21` (stereo not drawn), for which the cell viability worked out at 108%.

For the compound `COc1cc2ncnc(-n3nc(-c4ccccn4)nc3N)c2cc1OC`, the cell viability amounted to 67%.

Turning to `O=c1cc(-c2ccccc2)oc2cccc(O)c12`, the cell viability was 119%.

Consider `CC(C)c1c(O)c(-c2cc3c(c(C(C)C)c2O)CCC2C(C)(C)CCC[C@]32C)cc2c1CCC1C(C)(C)CCC[C@]21C` (stereo partly drawn), for which the cell viability stood at 87.3%.

`COC(=O)C[C@H]1C(C)(C)C(=O)[C@@H]2CC3=C4CC(=O)O[C@@H](c5ccoc5)[C@]4(C)CC[C@@H]3[C@@]1(C)C2=O`: the cell viability was 99.2%.

Turning to `C=C1CCC2C(CC2(C)C)C(=O)CCC1O` (stereo not drawn), the cell viability was determined as 104%.

As for `CC1(C)C2CC(=O)O[C@@]3(C)C4=CC(=O)O[C@@H](c5ccoc5)[C@]4(C)CCC3[C@@]2(C)C=C[C@H]1O` (stereo partly drawn), the cell viability was 95.9%.

For the compound `Cn1cncc1[C@@](N)(c1ccc(Cl)cc1)c1ccc2c(c1)c(-c1cccc(Cl)c1)cc(=O)n2C` [Tipifarnib (Zarnestra)], the cell viability turned out to be 36.5%.

As for `CO[C@@]12[C@H](COC(N)=O)C3=C(C(=O)C(C)=C(N)C3=O)N1C[C@@H]1N[C@@H]12`, the cell viability came to 13%.

Regarding `C=CCc1ccc(OC(=O)c2ccccc2)c(OC)c1`, the cell viability was determined as 95.6%.

`O=c1c2cc(O)c(O)cc2oc2cc(O)c([C@@H]3O[C@H](CO)[C@@H](O)[C@H](O)[C@H]3O)c(O)c12`: the cell viability worked out at 96.4%.

In the case of `CC1(C)C(=O)[C@H]2C[C@]3(O)C4=CC(=O)O[C@@H](c5ccoc5)[C@@]4(C)CCC3[C@](C)(C2=O)[C@H]1CC(=O)O` (stereo partly drawn), the cell viability worked out at 95.4%.

Consider `CCOC(=O)c1c(C)cc(OC)cc1O`, for which the cell viability stood at 95.3%.

Regarding `COc1ccc(S(=O)(=O)Nc2cccnc2Nc2ccc(O)cc2)cc1`, the cell viability worked out at 49.4%.

Regarding `Nc1ccc(S(=O)(=O)Nc2ccccn2)cc1`, the cell viability came to 100%.

For `COc1cnc(NS(=O)(=O)c2ccc(N)cc2)nc1`, the cell viability was found to be 100%.

As to `C=C1C2CC[C@@]3(C)[C@H](c4ccoc4)OC(=O)C[C@]13O[C@H]1CC(O)C(C)(C)C(CC(=O)OC)[C@@]21C` (stereo partly drawn) [3alpha-HYDROXY-3-DEOXYANGOLENSIC ACID METHYL ESTER], the cell viability is 97.3%.

Turning to `O=C(O[C@@H]1Cc2c(O)cc(O)cc2O[C@@H]1c1cc(O)c(=O)c2c(O)c(O)cc([C@H]3Oc4cc(O)cc(O)c4C[C@H]3O)c2c1)c1cc(O)c(O)c(O)c1`, the cell viability worked out at 101%.

As for `C=C[C@@](C)(O)CCC1C(=C)CCC2[C@@](C)(CO)CCC[C@]12C` (stereo partly drawn), the cell viability is 112%.

As for `COc1cc(O)c(C(C)=O)c(O)c1`, the cell viability was 110%.

In the case of `CS(=O)(=O)N1CCc2c(-c3cnc(N)nc3)nc(N3CCOCC3)nc21`, the cell viability was 47.5%.

`O=C(Nc1ccc(C(=O)O)c(O)c1)c1ccccc1`: the cell viability is 96.4%.

As for `CC(C)[C@H](C(=O)Nc1ccc(C(=O)NO)cc1)c1ccccc1`, the cell viability was 0.459%.

Turning to `CC(=O)Nc1ccccc1`, the cell viability stood at 101%.

As for `O=c1c(O)c(-c2ccc(O)c(O)c2)oc2cc(O)ccc12`, the cell viability was 94%.

For `C[C@]12CCC3c4ccc(OS(=O)(=O)O)cc4CCC3C1CC[C@H]2O` (stereo partly drawn), the cell viability was found to be 98.1%.

For the compound `O=C(O)c1cc(=O)c(O)c2c(O)c(O)c(O)cc2c1`, the cell viability is 115%.

With `CNc1ccccc1C(=O)N1CCc2c([nH]c3ccccc23)C1=O`, the cell viability was found to be 88.5%.
